# Rows were chosen to be rich in hits. Some 3.2% of all compounds tested hit in one or more screens of this group.
# Tau ThT inhib: inhibitors of human tau fibril formation, thioflavin T binding. Potency, µM (highest dose often 57.4 µM), without a hit: at the highest dose activity, negative = inhibition, usual class: inhibitors. recombinant tau K18 P301L, heparin-induced fibrillization, ThT fluorescence. hit rate 2.1% among 270,000; note: nearly all actives have a fitted effect of over 55% in size
# Target sequence (P10636 561-689 P618L limits assumed): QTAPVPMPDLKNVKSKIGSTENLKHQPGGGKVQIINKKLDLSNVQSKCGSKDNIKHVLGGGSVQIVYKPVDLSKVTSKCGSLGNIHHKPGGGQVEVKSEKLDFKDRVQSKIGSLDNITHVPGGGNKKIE
#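 In this qHTS, human K18 P301L tau is incubated with compound and heparin for 6 hr at 37 C, and Thioflavin T fluorescence then reports fibril load.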
# Tau fibril FP: blocks human tau fibril formation measured by polarization. P10636. K18 P301L tau heparin fibrillization, Alexa594 FP, 6 h. Potency, µM (highest dose often 57.7 µM), for inactives: at the highest dose activity, negative = inhibition, usual class: inhibitors. hit rate 0.39% among 280,000. AID 1468; note: nearly all actives have a fitted effect of over 55% in size
#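 Quantitative HTS format: compounds meet 15 uM recombinant K18 P301L tau and Alexa 594-tau tracer in 100 mM sodium acetate pH 7; 20 uM heparin triggers fibrillization at 37 C over 6 hr; FP gives the signal.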
# TexasRed fluor: Texas Red fluorescence interference in TRb-SRC2 counter-screen; TRb/SRC2 Texas Red total fluorescence interference; Potency, µM (series often up to 106 µM), inactives show top-dose fluorescence change, negative = quenching; hit rate 0.29% among 280,000; active = well fitted curve in either direction with a large enough effect; inconclusive = small, poorly fitted or top-dose-only effect
#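 Human TRb ligand-binding domain at 0.6 uM with 20 nM Texas Red SRC2 peptide in Tris buffer containing 1 uM T3 and 5% DMSO, incubated with compound 5 h at ambient temperature. Total fluorescence (555/632 nm) calculated as parallel + 2 × perpendicular.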
# GoLoco inh red: inhibitors of human Gai1-RGS12 GoLoco interaction (red fluorophore); Gai1:RGS12 GoLoco peptide FP, rhodamine, 10 min; Potency, µM (top dose mostly 61.6 µM), for inactives: top-dose activity, negative = inhibition, usual class: inhibitors; hit rate 0.44% among 230,000; AID 880; active = well fitted inhibition curve with a large enough effect, not every such curve was filed as active; inactive = no such curve, though single readings can be large or run the other way; note: nearly all actives have a fitted effect of over 30% in size
# Target sequence (P63096 whole entry, looked up): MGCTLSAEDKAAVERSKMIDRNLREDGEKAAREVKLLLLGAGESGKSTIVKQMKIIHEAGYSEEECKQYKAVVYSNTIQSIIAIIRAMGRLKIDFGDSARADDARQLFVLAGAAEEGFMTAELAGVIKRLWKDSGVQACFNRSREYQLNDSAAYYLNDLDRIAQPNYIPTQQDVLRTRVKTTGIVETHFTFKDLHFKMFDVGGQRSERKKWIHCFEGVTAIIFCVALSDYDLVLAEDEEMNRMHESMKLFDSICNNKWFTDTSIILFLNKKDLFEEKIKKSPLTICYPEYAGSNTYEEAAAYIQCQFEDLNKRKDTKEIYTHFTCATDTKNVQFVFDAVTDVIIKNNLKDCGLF
# Tau fluor cs: counter-screen for tau fibril formation inhibitors | tau K18 P301L Alexa594 fluorescence, heparin fibrillization | Potency, µM (titrated, usually from 57.7 µM), without a hit: at the top dose activity change, negative = decrease | hit rate 0.93% among 280,000 | AID 1463; note: nearly all actives have a fitted effect of over 55% in size
#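 Human tau K18 P301L (15 uM unlabeled, 0.24 uM Alexa 594-labeled) in 100 mM sodium acetate pH 7 with 20 uM heparin, 6 hr at 37 C. ThT 30 uM added, 1 hr ambient; Alexa 594 FP and total fluorescence read at 555/632 nm.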
# TRb SRC2 PPI: disrupts binding of human TR beta to SRC2; Potency, µM (titrated, usually from 106 µM), for inactives: at the top dose activity change, negative = inhibition, most hits filed as inhibitors; hit rate 0.065% among 280,000; AID 1469; TRbeta-SRC2 peptide binding, fluorescence polarization; receptor liganded with 1 µM T3;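 note: plate controls were bound peptide for no effect and peptide without receptor for full effect; nearly all actives have a fitted effect of over 50% in size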
#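 Human TRb LBD (0.6 uM) plus Texas Red-labeled SRC2 peptide (20 nM), 1uM T3, 5% DMSO, 5 hr at ambient temperature. Decreased polarization (555/632 nm) flags inhibition; data normalized to free and bound peptide controls.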
# * = called active by the depositor; ? = inconclusive; . = no result shown; [ ] = remark or other dose. Unless noted, calls come from the whole dose curve; as a rule, active = well fitted curve in the direction sought with a large enough effect; inconclusive = small, poorly fitted or top-dose-only effect, or another doubt; inactive = no such curve, though single readings can be large; an effect the other way counts as inactive or inconclusive. Unless noted, % is set by controls: 0 for no effect and ±100 for the full control effect; potency is the fitted concentration of half-maximal effect.
SMILES,Tau ThT inhib,Tau fibril FP,TexasRed fluor,GoLoco inh red,Tau fluor cs,TRb SRC2 PPI
COc1cc2c(C)c3c4c(cc(OC)c(OC)c4c2cc1OC)CCN3C,?,?,-0.7%,2.5%,10µM*[quencher],-7.3%
O=C1c2ccccc2C(=O)C1Cc1cccc2ccccc12,?,-11.6%,-1.3%,-5.5%,-23.4%,-4.0%
Cc1ccc(Cl)cc1N(C)C(=O)c1cnc(N2CCOCC2)c2ccccc12,-6.5%,0.8%,-3.1%,.,-8.9%,-1.6%
CCOc1cc(Br)c(Br)c(C=Nc2ccc(NC(C)=O)cc2)c1O,6.31µM*,-3.2%,0.9%,0.7%,-12.1%,-4.2%
Cc1c(Cl)cccc1NS(=O)(=O)c1ccc2c(c1)C1C=CCC1C(c1ccc(C(=O)O)cc1)N2 (stereo unspecified),25.1µM*,?,-12.5%,67.9%,?,10.1%
CC(=O)c1c(C(C)=O)c(C)n(-c2ccc(N)c(C)c2)c1C,-15.5%,-1.1%,44.7µM*[fluorescent],-4.5%,0.2%,22.4µM*
Cc1[nH]n2c(=O)cc(-c3ccc(Cl)cc3)nc2c1-c1ccccc1,14.1µM*,-1.7%,-18.1%,.,?,1.0%
O=C(COc1ncnc2c1cnn2-c1ccccc1)Nc1ccc(S(=O)(=O)N2CCCCC2)cc1,5.2%,17.8µM*,1.6%,8.2%,?,1.1%
COc1cc(-c2nc3ccccn3c2/N=C/c2cc(OC)c(O)cc2Cl)ccc1O,14.1µM*,?,-1.1%,-2.5%,?,-5.2%
COC(=O)c1ccccc1NC(=O)CSc1nc(C)cc(C)n1,-4.0%,8.0%,-2.5%,17.1%,-3.8%,-8.8%
C/C(=C1/C(=O)N(c2ccc([N+](=O)[O-])cc2)N=C1c1ccccc1)N(C)C,?,-3.3%,-2.6%,2.8%,?,2.5%
CN(C)CCCc1c2ccccc2nc2ccc(Cl)cc12,.,.,.,5.2%[14.2 µM],.,.
CC1=C(C#N)C(=O)NC(=O)/C1=C\c1ccc(-c2cc(C)c(C)cc2[N+](=O)[O-])o1,25.1µM*,?,-4.1%,-0.1%,?,1.4%
CN(C)[C@H]1C(=O)C(C(=O)NCN2CCCC2)=C(O)[C@]2(O)C(=O)C3=C(O)c4c(O)cccc4[C@](C)(O)[C@H]3C[C@H]12,.,.,14.1µM*[quencher],-4.4%[14.2 µM],.,?
COCC(=O)N1CCc2nc(-c3ccccc3)c3c(c2C1)CO[C@@H](C)C3,0.0%[11.5 µM],-0.1%[11.6 µM],-14.6%[11.2 µM],5.6%[14.2 µM],-4.1%[11.6 µM],3.2%[11.2 µM]
CN(C)/C=C(\C=N\OCc1ccc(Cl)cc1Cl)C(=O)Nc1ccc(Cl)c(Cl)c1,?,-6.7%,-2.0%,2.3%,15.8µM*[quencher],-10.1%
C[C@@]12CC[C@@H]3[C@H](CCC4=CC(=O)CC[C@]43C)[C@@H]1CC[C@@H]2C(=O)Cn1cnc2c(=S)nc[nH]c21,.,.,.,8.5%[14.2 µM],.,.
Oc1[nH]c2ccccc2c1N=NC(=S)NCCc1ccccc1,14.1µM*,?,-5.1%,2.5%,12.6µM*[quencher],-7.8%
Cc1cc(C)c(NC(=O)C(C)n2nnc3sc(-c4ccccc4)cc3c2=O)c(C)c1 (stereo unspecified),?,-15.4%,-0.9%,.,-7.6%,-4.5%
CCCCCCCCCCCCCCCCCCN,.,.,0.8%[201 µM],.,.,3.8%[201 µM]
CC(C)C[C@H](NC(=O)[C@H](CO)NC(=O)[C@@H]1CCCN1C(=O)[C@H](Cc1ccc(O)cc1)NC(=O)[C@H](CC(C)C)NC(=O)[C@H](CC(C)C)NC(=O)[C@@H]1CCCN1C(=O)[C@@H](NC(=O)[C@H](CO)NC(=O)[C@H](CO)NC(=O)[C@H](CO)NC(=O)[C@H](CO)NC(=O)[C@@H]1CCCN1C(=O)[C@@H](NC(=O)[C@@H](N)CO)C(C)C)[C@@H](C)O)C(=O)N[C@@H](C)C(=O)N[C@@H](CC(C)C)C(=O)N1CCC[C@H]1C(=O)N[C@@H](C)C(=O)N1CCC[C@H]1C(=O)O,.,.,-1.5%,.,.,-1.7%
CC(COCC(C)OC(=O)c1ccccc1)OC(=O)c1ccccc1 (stereo unspecified),.,.,-2.8%[201 µM],.,.,-0.7%[201 µM]
CC1=NNC(=O)/C1=C\c1cn(-c2ccccc2)nc1-c1ccc(F)cc1,20µM*,5.0%,-1.1%,5.2%,-22.8%,3.4%
Cc1ccc(C(=O)c2ccccc2C(=O)OCC(=O)Nc2cccc([N+](=O)[O-])c2)cc1,-17.9%,?,1.6%,8.9%,15.8µM*[quencher],2.1%
CCOC(=O)c1ccc(NC(=O)c2cccc(S(=O)(=O)N3c4ccccc4CC3C)c2)s1 (stereo unspecified),-6.0%,8.91µM*,-1.3%,30.2%,?,4.0%
SMILES,Tau ThT inhib,Tau fibril FP,TexasRed fluor,GoLoco inh red,Tau fluor cs,TRb SRC2 PPI
CCCCc1c(O)c2ccccc2n(CCCC)c1=O,-6.9%,-3.5%,-4.6%,1.0%,-15.2%,1.9%
O=[N+]([O-])c1cc(C(F)(F)F)cc([N+](=O)[O-])c1NCCNC(=S)Nc1ccc(Cl)c(Cl)c1,?,?,-1.8%,10.7%,5.62µM*[quencher],4.8%
COc1ccc(N=C2S/C(=C\c3ccc(OCC(=O)O)cc3)C(=O)N2CCc2c[nH]c3ccccc23)cc1,7.0%,?,-5.4%,1.0%,10.6%,-4.1%
COc1ccc(C2C=C3CNS(=O)(=O)C3CC2OC(=O)c2ccc(C(F)(F)F)cc2)cc1 (stereo unspecified),.,.,-2.3%,.,.,-0.4%
Fc1c(F)c(C(F)(F)F)c(F)c(F)c1N/N=C\c1cccs1,-19.9%,4.9%,-1.4%,-11.1%,7.94µM*[quencher],-12.1%
COC(=O)N[C@@H](/C=C/c1ccccc1)C[N+](=O)[O-],0.7%,-5.0%,-1.1%,1.7%,-4.6%,2.1%
Oc1ccc(NCc2cccc(OCc3ccccc3)c2)cc1,28.2µM*,?,-8.5%,-18.4%,?,31.6µM*
O=C1NC(=O)/C(=C\c2ccc(Sc3ccc(Cl)cc3)o2)N1,-15.4%,-2.5%,-4.0%,22.8%,-13.0%,0.2%
O=C(Nc1ccc(N2CCOCC2)cc1)C1CC(=O)N(c2ccc(Cl)cc2)C1 (stereo unspecified),?,2.9%,0.7%,-10.5%,-12.5%,-1.0%
O=c1ccc2[n+]([O-])c3ccc(O)cc3oc-2c1,12.6µM*,32.1%,1.58µM*[fluorescent],10µM*,2µM*[fluorescent],?
Clc1ccc(Sc2cc(Cl)c(Cl)cc2Cl)cc1,.,.,-1.4%,.,.,-1.4%
Cc1cccc(NC(=O)CSc2nnc(-c3ccco3)c(-c3ccco3)n2)c1C,7.94µM*,12.6µM*,?,3.9%,?,-12.5%
C=CCN1C(=O)/C(=C2\SC(N3CCOCC3)=NC2=O)c2cc(Br)ccc21,15.8µM*,8.8%,-3.2%,0.0%,-27.1%,-11.7%
Clc1ccccc1-c1nccc(NCc2ccccc2)n1,.,.,.,3.4%,.,.
COc1ccc(/C=N/NC(=O)c2cccc([N+](=O)[O-])c2)cc1OS(=O)(=O)c1ccc(C)cc1,-5.2%,-6.1%,2.1%,9.2%,?,-2.7%
COc1cc([C@@H]2c3cc4c(cc3C(OC3OC5COC(C)OC5C(O)C3O)C3COC(=O)[C@@H]32)OCO4)cc(OC)c1O (stereo partly specified),-5.6%,-3.8%,-1.0%,-0.9%,-4.4%,-6.7%
CC(C)=NNc1nc(-c2ccccc2)cs1,0.8%,-3.3%,-1.4%,22.4%,9.5%,6.0%
O=C(O)c1cccc(NC(=O)c2cccc(S(=O)(=O)Nc3cccc(F)c3)c2)c1,0.1%,1.7%,0.316µM*[quencher],.,1.1%,?

# Screening data from PubChem BioAssay.
